Records with an inconclusive call do not appear. The source made the active and inactive calls. Unless noted, calls come from the whole dose curve; as a rule, active = well fitted curve in the direction sought with a large enough effect in the repeat runs; inconclusive = weak or mixed curves; inactive = no such curve, though single readings can be large; an effect the other way counts as inactive or inconclusive.
Tests used:
[1] = qHTS assay for small molecule agonists of the p53 signaling pathway (AID 651631; calls by dose curve; note: nearly all actives have a fitted effect of over 15% in size)
Summary of the method: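 Fluorescence intensity from cleaved LiveBLAzer B/G substrate (2 h, room temperature) served as the signal. Beforehand, HCT-116 reporter cells bearing p53 response elements were treated 16 h at 37 °C with DMSO-dissolved compounds.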

[2] = qHTS assay for small molecules that induce genotoxicity in human embryonic kidney cells expressing luciferase-tagged ATAD5 (AID 651632); note: nearly all actives have a fitted effect of over 15% in size
Summary of the method: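 HEK293T cells carrying a luciferase reporter tagged to ATAD5 were exposed to compound or DMSO vehicle for 16 hr at 37C, 5% CO2. Amplite was added, and after 30 min at room temperature luciferase activity was read as a marker of ATAD5 induction.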

[3] = qHTS assay for small molecule agonists of the p53 signaling pathway - cell viability (AID 651633; calls by dose curve;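 note: p53RE-bla HCT reporter cells with a stable beta-lactamase p53 reporter; nearly all actives have a fitted effect of over 30% in size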)
Summary of the method: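 p53RE-bla cells were treated with compound for 16 hours at 37 C. Cytotoxicity was then measured as CellTiter-Glo luminescence after 30 min at room temperature.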

[4] = qHTS assay for small molecule disruptors of the mitochondrial membrane potential - cell viability (AID 720634; calls by dose curve;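 note: human HepG2 liver cancer cells; nearly all actives have a fitted effect of over 20% in size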)
Summary of the method: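 HepG2 cells seeded overnight at 37 C, then exposed to compound or DMSO for 1 hr at 37 C, 5% CO2. m-MPI dye added, then CellTiter-Glo for 30 min at room temperature; viability read as ATP luminescence.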

[5] = qHTS assay for small molecule disruptors of the mitochondrial membrane potential (AID 720635); note: potency is the fitted concentration of half-maximal effect
Summary of the method: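 HepG2 cells exposed to compound 1 hr at 37C, then Mito-MPS dye 30 min. Ratio read of aggregate (540/590 nm) versus monomer (490/535 nm) fluorescence.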

[6] = qHTS assay to test for compound auto fluorescence at 590 nm (red) in HepG2 cells (AID 720674)
Summary of the method: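 HepG2 cells, 2,000 per well in MEM with 10% FBS, attached overnight at 37 C, then got 23 nL compound or DMSO. After 1 hr at 37 C, 5% CO2, red fluorescence was read at 540/590 nm against Rose Bengal sodium as reference.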

[7] = qHTS assay to test for compound auto fluorescence at 460 nm (blue) in HEK293 cells (AID 720678)
Summary of the method: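 HEK293, 2,000 cells/well, 10% dialyzed FBS; attach 4-5 hr 37C; pin compound or DMSO; o/n 37C/5% CO2; fluorescence 405/460 nm; triamterene-equivalent units.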

[8] = qHTS assay to test for compound auto fluorescence at 590 nm (red) in HEK293 cells (AID 720679)
Summary of the method: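 Intensity at 540nm excitation and 590nm emission is reported as Rose Bengal sodium-equivalent autofluorescence. Measurements followed overnight exposure (37C, 5% CO2) of HEK293 cells, 2,000 per well, to 23 nL compound.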

[9] = qHTS assay to test for compound auto fluorescence at 535 nm (green) in HEK293 cells (AID 720680)
[10] = qHTS assay to test for compound auto fluorescence at 460 nm (blue) in HEK293 cell free culture (AID 720681)
Summary of the method: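 Compounds were added to cell-free DMEM with 10% FBS and fluorescence read directly. The blue channel used 405 nm excitation and 460 nm emission, with triamterene as the reference fluorophore.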

[11] = qHTS assay to test for compound auto fluorescence at 535 nm (green) in HEK293 cell free culture (AID 720682)
Summary of the method: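 Intrinsic compound fluorescence is measured in culture medium containing 10% FBS, with excitation at 485 nm and detection at 535 nm, referenced to fluorescein.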

[12] = qHTS assay to test for compound auto fluorescence at 590 nm (red) in HepG2 cell free culture (AID 720684)
Summary of the method: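 Compound was pinned into wells holding MEM with 10% FBS and no cells, and red fluorescence was read at Ex/Em 540/590 nm. Signal is expressed as auto fluorescence equivalency relative to Rose Bengal sodium.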

[13] = qHTS assay to test for compound auto fluorescence at 460 nm (blue) in HepG2 cell free culture (AID 720685)
Summary of the method: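 Compound (23 nL) or DMSO pinned into cell-free MEM with 10% FBS; blue fluorescence read at 405/460 nm excitation/emission, expressed as auto-fluorescence equivalency to triamterene.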

[14] = qHTS assay to test for compound auto fluorescence at 535 nm (green) in HepG2 cell free culture (AID 720686)
[15] = qHTS assay to test for compound auto fluorescence at 460 nm (blue) in HepG2 cells (AID 720687)
Summary of the method: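 HepG2 cells in MEM with 10% FBS, attached overnight at 37 C, were exposed to compound or DMSO for 1 hr at 37 C, 5% CO2. Blue fluorescence was read at 405/460 nm, with triamterene as reference fluorophore.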

[16] = target: Glucocorticoid receptor (Homo sapiens) (UniProt P04150); experiment: qHTS assay to identify small molecule agonists of the glucocorticoid receptor (GR) signaling pathway (AID 720691; active = well fitted activation curve with a large enough effect in the signal ratio in the repeat runs, not every such curve was filed as active; the % refers to the signal ratio); conditions: GR-bla HeLa, beta-lactamase reporter ratio, 18 h; activation: at 62.4 µM (top of the series) unless noted
Summary of the method: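 GR-bla HeLa cells (beta-lactamase reporter under glucocorticoid response element) were plated 4 h at 37 C/5% CO2, given compounds in DMSO, and incubated 18 h at 37 C. LiveBLAzer B/G FRET substrate was added for 2 h at room temperature, then fluorescence intensity read.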

[17] = qHTS assay to test for compound auto fluorescence at 535 nm (green) in HepG2 cells (AID 720675)
[18] = qHTS assay to test for compound auto fluorescence at 590 nm (red) in HEK293 cell free culture (AID 720683)
Summary of the method: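 Cell-free wells of DMEM with 10% FBS received compound, and intrinsic fluorescence was read at excitation/emission 540/590 nm. Values expressed as equivalence to Rose Bengal sodium.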

[19] = target: Glucocorticoid receptor (Homo sapiens) (UniProt P04150); experiment: qHTS assay to identify small molecule antagonists of the glucocorticoid receptor (GR) signaling pathway (AID 720692; active = well fitted inhibition curve with a large enough effect in the signal ratio in the repeat runs, not every such curve was filed as active; the % refers to the signal ratio)
Summary of the method: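 GR-bla HeLa cells (beta-lactamase reporter under glucocorticoid response element) were pre-plated 4 h at 37 C, treated with compounds plus 5 nM dexamethasone (final) for 18 h, then read by LiveBLAzer B/G FRET fluorescence after 2 h.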

[20] = qHTS assay for small molecules that induce genotoxicity in human embryonic kidney cells expressing luciferase-tagged ATAD5 - cell viability (AID 651634; calls by dose curve; note: nearly all actives have a fitted effect of over 25% in size)
Summary of the method: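 HEK293T cells expressing luciferase-tagged ATAD5 were exposed to compound or DMSO for 15.5 hr at 37C, 5% CO2. Viability was then read as live-cell protease activity by CellTiter-Fluor fluorescence after 30 min at 37C.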
% is set by controls: 0 for no effect and ±100 for the full control effect.

Glucocorticoid receptor (Homo sapiens), sequence (P04150 whole entry, looked up): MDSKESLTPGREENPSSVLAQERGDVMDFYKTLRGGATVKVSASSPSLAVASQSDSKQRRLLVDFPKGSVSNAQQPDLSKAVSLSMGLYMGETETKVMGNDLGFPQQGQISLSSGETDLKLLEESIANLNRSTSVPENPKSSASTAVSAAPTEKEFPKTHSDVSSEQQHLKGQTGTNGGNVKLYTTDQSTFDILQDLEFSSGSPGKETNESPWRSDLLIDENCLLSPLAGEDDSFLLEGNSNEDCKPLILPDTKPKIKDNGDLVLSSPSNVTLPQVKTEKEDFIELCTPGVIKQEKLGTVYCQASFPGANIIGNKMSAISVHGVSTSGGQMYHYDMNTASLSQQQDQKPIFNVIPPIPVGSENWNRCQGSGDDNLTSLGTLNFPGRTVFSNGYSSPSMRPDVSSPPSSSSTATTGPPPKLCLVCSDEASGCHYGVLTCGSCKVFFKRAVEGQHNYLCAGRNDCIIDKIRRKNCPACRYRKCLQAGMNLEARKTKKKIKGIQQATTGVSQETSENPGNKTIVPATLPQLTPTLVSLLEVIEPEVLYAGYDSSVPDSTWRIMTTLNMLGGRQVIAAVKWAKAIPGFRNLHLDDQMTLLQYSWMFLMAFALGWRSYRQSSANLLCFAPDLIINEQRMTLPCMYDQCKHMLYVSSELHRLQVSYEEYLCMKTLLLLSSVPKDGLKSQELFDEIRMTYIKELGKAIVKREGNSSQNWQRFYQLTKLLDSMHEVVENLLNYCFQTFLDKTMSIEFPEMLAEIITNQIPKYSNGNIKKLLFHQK

CCCCC/C=C\C/C=C\CCCCCCCC(=O)NC(C)c1ccccc1 (stereo not given)
inactive: Potency [1] | Potency [2] | Potency [3] | Potency [4] | Potency [5] | Potency [6] | outcome [7] | Potency [8] | outcome [9] | outcome [10] | outcome [11] | Potency [12] | outcome [13] | Potency [14] | outcome [15] | Potency [16]

O=C(O)c1ccco1
inactive: Potency [1] | Potency [2] | Potency [3] | Potency [4] | Potency [5] | Potency [6] | Potency [8] | outcome [9] | outcome [10] | outcome [11] | Potency [12] | outcome [13] | Potency [14] | outcome [15]

O=[N+]([O-])c1ccc2[nH]ncc2c1
active: Potency [5] 38.5 µM
inactive: Potency [1] | Potency [2] | Potency [3] | Potency [4] | Potency [6] | Potency [17] | outcome [7] | Potency [8] | outcome [9] | outcome [10] | Potency [18] | Potency [12] | outcome [13] | Potency [14] | outcome [15] | Potency [19]

COC(=O)c1ccc(I)cc1S(=O)(=O)NC(=O)Nc1nc(C)nc(OC)n1
inactive: Potency [1] | Potency [2] | Potency [3] | Potency [20] | Potency [4] | Potency [6] | Potency [17] | Potency [8] | outcome [9] | outcome [10] | outcome [11] | Potency [18] | Potency [12] | Potency [14] | outcome [15] | Potency [16] | Potency [19]

O=C1OC(CN2CCOCC2)CN1/N=C/c1ccc([N+](=O)[O-])o1 (stereo not given)
inactive: Potency [1] | Potency [2] | Potency [3] | Potency [4] | Potency [5] | fluorescence, relative to Rose Bengal [6] -0.0946% [at 18.6 µM] | fluorescence, % of fluorescein control [17] -0.0437% [at 18.6 µM] | fluorescence, % of triamterene [7] -0.0248% [at 18.6 µM] | fluorescence, % of fluorescent control [8] 0.088% [at 18.6 µM] | fluorescence, % of fluorescein [9] -0.416% [at 18.6 µM] | fluorescence, % of fluorescent control [10] -0.128% [at 18.6 µM] | activity change [11] -0.0395% [at 18.6 µM] | fluorescence, % of fluorescent control [18] 0.0972% [at 18.6 µM] | fluorescence, % of fluorescein control [14] -0.14% [at 18.6 µM] | fluorescence, % of fluorescent control [15] -0.0405% [at 18.6 µM] | Potency [16] | Potency [19]

CC1(c2ccccc2)OC(C(=O)O)=CC1=O (stereo not given)
inactive: Potency [1] | Potency [2] | Potency [3] | Potency [20] | Potency [4] | Potency [17] | outcome [7] | Potency [8] | outcome [9] | outcome [10] | Potency [18] | Potency [12] | outcome [13] | Potency [14] | outcome [15]

CC/C=C\CCOC(=O)CC
inactive: Potency [1] | Potency [2] | Potency [3] | Potency [20] | Potency [4] | Potency [6] | Potency [17] | outcome [7] | Potency [8] | outcome [9] | outcome [10] | outcome [11] | Potency [18] | outcome [13] | Potency [14] | outcome [15]

CC(COCCO)OCCO (stereo not given)
inactive: Potency [1] | Potency [2] | Potency [3] | Potency [20] | Potency [4] | Potency [6] | Potency [17] | outcome [7] | Potency [8] | outcome [9] | outcome [10] | outcome [11] | Potency [18] | Potency [14] | outcome [15]

Cn1c(=O)cc(Oc2ccc(F)cc2F)c2cnc(NCC(C)(C)O)nc21
inactive: Potency [1] | Potency [2] | Potency [3] | Potency [20] | Potency [17] | Potency [8] | outcome [9] | outcome [10] | outcome [11] | Potency [18] | Potency [14] | outcome [15] | Potency [16] | Potency [19]

O=[N+]([O-])c1cccc(S(=O)(=O)O)c1
inactive: Potency [1] | Potency [2] | Potency [3] | Potency [20] | Potency [6] | Potency [8] | outcome [9] | outcome [10] | outcome [11] | Potency [18] | Potency [12] | outcome [13] | Potency [14] | Potency [16] | Potency [19]

CN(C)c1ccc(C(c2ccccc2)c2ccc(N(C)C)cc2)cc1
inactive: Potency [1] | Potency [2] | Potency [3] | Potency [20] | Potency [17] | outcome [7] | Potency [8] | outcome [9] | outcome [10] | outcome [11] | Potency [18] | Potency [12] | outcome [13] | Potency [14] | outcome [15]

COc1ccc(S(=O)(=O)N2C(=O)[C@@](c3ccccc3OC)(N3C[C@H](O)C[C@H]3C(=O)N(C)C)c3cc(Cl)ccc32)c(OC)c1
inactive: Potency [1] | Potency [2] | Potency [3] | Potency [4] | Potency [5] | Potency [6] | Potency [17] | outcome [7] | Potency [8] | outcome [9] | outcome [10] | outcome [11] | outcome [13] | Potency [14] | outcome [15] | Potency [16]

CCOc1ccc(N)c([N+](=O)[O-])c1
inactive: Potency [1] | Potency [2] | Potency [3] | Potency [4] | Potency [5] | Potency [6] | Potency [17] | outcome [7] | Potency [8] | outcome [9] | outcome [10] | Potency [18] | Potency [12] | Potency [14]

Clc1ccc(Cn2c(CN3CCCC3)nc3ccccc32)cc1
inactive: Potency [1] | Potency [2] | Potency [3] | Potency [20] | Potency [4] | fluorescence, relative to Rose Bengal [6] -0.15% [at 18.6 µM] | fluorescence, % of triamterene [7] 0.123% [at 18.6 µM] | fluorescence, % of fluorescent control [8] 0.574% [at 18.6 µM] | fluorescence, % of fluorescein [9] 0.026% [at 18.6 µM] | fluorescence, % of fluorescent control [10] -0.0089% [at 18.6 µM] | activity change [11] -0.0526% [at 18.6 µM] | fluorescence, % of fluorescent control [18] 0.147% [at 18.6 µM] | fluorescence, % of Rose Bengal [12] -0.0239% [at 18.6 µM] | fluorescence, % of fluorescent control [13] 0.0634% [at 18.6 µM] | fluorescence, % of fluorescein control [14] -0.0084% [at 18.6 µM] | fluorescence, % of fluorescent control [15] 0.0474% [at 18.6 µM] | Potency [16]

C=CC1CC2C=CC1C2 (stereo not given)
inactive: Potency [1] | Potency [2] | Potency [3] | Potency [20] | Potency [4] | Potency [6] | Potency [17] | outcome [7] | Potency [8] | outcome [9] | outcome [10] | outcome [11] | Potency [18] | Potency [14] | outcome [15] | Potency [16] | Potency [19]
